FBW7 act = FBW7 E3 ligase activators, primary screen, biochemical, AlphaScreen, human | F-box/WD repeat-containing protein 7 (Homo sapiens), Q969H0 | AlphaScreen FBW7–phospho-cyclin E peptide binding, activator screen | normalized activity (activation), % at 26.1 µM | 650,000 compounds, 0.13% hits; in the data active means normalized activity above about 1.9%;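 further: purified mutant Fbw7 with reduced substrate affinity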
Target sequence (Q969H0 whole entry, looked up): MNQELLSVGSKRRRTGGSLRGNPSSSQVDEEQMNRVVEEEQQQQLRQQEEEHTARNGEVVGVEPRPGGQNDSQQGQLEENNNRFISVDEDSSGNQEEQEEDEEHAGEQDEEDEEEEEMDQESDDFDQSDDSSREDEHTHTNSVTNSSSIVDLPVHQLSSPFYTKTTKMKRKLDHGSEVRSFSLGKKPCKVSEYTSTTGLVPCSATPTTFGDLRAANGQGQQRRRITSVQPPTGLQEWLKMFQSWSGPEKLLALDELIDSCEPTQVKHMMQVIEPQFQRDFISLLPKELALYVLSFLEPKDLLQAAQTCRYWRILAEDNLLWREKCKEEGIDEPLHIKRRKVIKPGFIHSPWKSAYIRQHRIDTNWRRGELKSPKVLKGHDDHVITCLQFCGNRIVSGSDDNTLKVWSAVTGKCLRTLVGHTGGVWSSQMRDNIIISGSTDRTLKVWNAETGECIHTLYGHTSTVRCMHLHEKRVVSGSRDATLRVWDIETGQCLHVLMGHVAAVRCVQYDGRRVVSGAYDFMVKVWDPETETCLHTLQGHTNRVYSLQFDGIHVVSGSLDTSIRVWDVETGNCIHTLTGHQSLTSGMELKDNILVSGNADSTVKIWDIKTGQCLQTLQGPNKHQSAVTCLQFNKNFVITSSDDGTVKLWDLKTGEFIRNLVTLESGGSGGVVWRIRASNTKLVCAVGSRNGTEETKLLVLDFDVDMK
GPR151 ag = activators of human GPR151, primary screen, cell-based, PathHunter beta-arrestin, luminescence | AID 1508602, 2020 | G-protein coupled receptor 151 (Homo sapiens), Q8TDV0 | activation, % at 11.2 µM | PathHunter beta-arrestin GPR151 cells | 650,000 compounds, 1% hits; in the data active means activation above about 4.9%
MITF inh = MITF inhibitors, primary screen, biochemical, AlphaScreen, human | AlphaScreen MITF homodimerization, bead proximity signal | inhibition, % at 2.6 µM | AID 1259374, 2018 | 650,000 compounds, 0.91% hits | Microphthalmia-associated transcription factor (Homo sapiens), O75030; in the data active means inhibition above about 50%
TEAD-YAP block = TEAD-YAP interaction inhibition, primary screen, TEAD-YAP interaction inhibitor project, luminescence, HEK-TIYL cells; TEAD-Gal4/YAP UAS-luciferase luminescence; AID 1259422, 2018; inhibition, % at 9.12 µM; 640,000 compounds, 1.4% hits; in the data active means inhibition above about 32%
MITF confirm = MITF inhibitors, retest of hits, confirmation, biochemical, AlphaScreen, triplicate | shares compounds with MITF inh | AlphaScreen MITF homodimerization, biotin/His-MITF beads | inhibition, % at 2.6 µM | 4,700 compounds, 16% hits | AID 1259372, 2018;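 active means inhibition above a cutoff derived from the DMSO control wells, cut at about 28% in these data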;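 further: inhibitors lower the bead chemiluminescence by keeping MITF from dimerizing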
AlphaScreen intf2 = AlphaScreen optical interference compounds, counter-screen for MITF inhibitor project, biochemical, triplicate | shares compounds with MITF inh | LysRS AlphaScreen counterscreen, signal interference | 4,700 compounds, 7.6% hits | inhibition, % at 2.6 µM;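 active means inhibition above a cutoff derived from the DMSO control wells, cut at about 30% in these data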
Numbers stand for hits. A selection: hits, their analogues and other compounds. The true share with any hit is near 3.5%.

Results for COc1cccc(C(=O)N2CCN(Cc3cc(Br)ccc3OC)CC2)c1 ?
FBW7 act: inactive; GPR151 ag: inactive; MITF inh: 58; TEAD-YAP block: inactive; MITF confirm: inactive; AlphaScreen intf2: inactive

Results for COc1ccc(NC(=O)CSCC(=O)N(C)CC(=O)Nc2c(C)cc(C)cc2C)cc1 ?
FBW7 act: inactive; GPR151 ag: inactive; MITF inh: inactive; TEAD-YAP block: inactive

What do the screens show for `COc1ccccc1N1CCN(C2CCN(Cc3cccc(F)c3)CC2)CC1`?
FBW7 act: inactive; GPR151 ag: inactive; MITF inh: 62; TEAD-YAP block: inactive; MITF confirm: inactive; AlphaScreen intf2: inactive

How did c1cc(CN2CCN(C3CCCC3)CC2)ccn1 do in these assays?
FBW7 act: inactive; GPR151 ag: inactive; MITF inh: 78.5; TEAD-YAP block: inactive; MITF confirm: inactive; AlphaScreen intf2: inactive

What do the screens show for `O=C(C1CCN(Cc2nc3ccccc3[nH]2)CC1)N1CCN(c2ccc(F)cc2)CC1`?
FBW7 act: inactive; GPR151 ag: inactive; MITF inh: 57.6; TEAD-YAP block: inactive; MITF confirm: inactive; AlphaScreen intf2: inactive

Results for COc1ccc(CN2CCN(Cc3cccc(OC)c3OC)CC2)cc1Br ?
FBW7 act: inactive; GPR151 ag: inactive; MITF inh: 75; TEAD-YAP block: inactive; MITF confirm: inactive; AlphaScreen intf2: inactive

What do the screens show for `O=C(Oc1cccc(N2C(=O)C3CCCCC3C2=O)c1)c1ccc(Br)cc1` (stereo not given)?
FBW7 act: inactive; GPR151 ag: inactive; MITF inh: inactive; TEAD-YAP block: inactive

How did COc1ccc(COCC(O)CN2CCN(CCc3ccccn3)CC2)cc1 (stereo not given) do in these assays?
FBW7 act: inactive; GPR151 ag: inactive; MITF inh: 78.3; TEAD-YAP block: inactive; MITF confirm: inactive; AlphaScreen intf2: inactive

Results for CCC(C)(C)n1nnnc1CN(Cc1ccccc1)Cc1cccs1 ?
FBW7 act: inactive; GPR151 ag: inactive; MITF inh: 76; TEAD-YAP block: inactive; MITF confirm: inactive; AlphaScreen intf2: inactive

What do the screens show for `O=[N+]([O-])c1ccc(/C=C/c2nc3ccc([N+](=O)[O-])cc3[nH]2)cc1`?
FBW7 act: inactive; GPR151 ag: inactive; MITF inh: inactive; TEAD-YAP block: inactive

Results for CCOc1ccc(CN2CCN(Cc3ccc(OCC)cc3)CC2)cc1 ?
FBW7 act: inactive; GPR151 ag: inactive; MITF inh: 50.7; TEAD-YAP block: inactive; MITF confirm: inactive; AlphaScreen intf2: inactive

How did COc1cccc(OC)c1C(=O)N1CCN(Cc2ccncc2)CC1 do in these assays?
FBW7 act: inactive; GPR151 ag: inactive; MITF inh: 74.9; TEAD-YAP block: inactive; MITF confirm: inactive; AlphaScreen intf2: inactive

How did Cc1cc(C)n(CCNC(=O)CC2C(=O)NCCN2C/C=C/c2ccccc2)n1 (stereo not given) do in these assays?
FBW7 act: inactive; GPR151 ag: inactive; MITF inh: inactive; TEAD-YAP block: inactive

How did Cc1ccccc1NC(=O)Nc1ccnn1C1CCN(Cc2cc(F)cc(F)c2)CC1 do in these assays?
FBW7 act: inactive; GPR151 ag: inactive; MITF inh: inactive; TEAD-YAP block: inactive

Results for O=C1C2CC=CCC2C(=O)N1CC(=O)N(Cc1ccccc1)C1CCS(=O)(=O)C1 (stereo not given) ?
FBW7 act: inactive; GPR151 ag: inactive; MITF inh: inactive; TEAD-YAP block: inactive

What do the screens show for `COc1ccccc1N1CCN(C(=O)CS(=O)(=O)Cc2ccccc2)CC1`?
FBW7 act: inactive; GPR151 ag: inactive; MITF inh: inactive; TEAD-YAP block: inactive

How did CCN1CCN(CC(O)COC(c2ccccc2)c2ccccc2C)CC1 (stereo not given) do in these assays?
FBW7 act: inactive; GPR151 ag: inactive; MITF inh: 88; TEAD-YAP block: inactive; MITF confirm: inactive; AlphaScreen intf2: inactive

Results for COc1cc(CN2CCN(Cc3ccc(Br)cc3)CC2)cc(OC)c1OC ?
FBW7 act: inactive; GPR151 ag: inactive; MITF inh: 81; TEAD-YAP block: inactive; MITF confirm: inactive; AlphaScreen intf2: inactive

Results for Nc1nc(NC2CC2)cc(NC2CCN(Cc3ccccc3)CC2)n1 ?
FBW7 act: inactive; GPR151 ag: inactive; MITF inh: inactive; TEAD-YAP block: inactive

Results for COC(=O)C1=CN(Cc2ccc(OC)c(OC)c2)C=C(C(=O)OC)C1c1ccccc1Br ?
FBW7 act: inactive; GPR151 ag: inactive; MITF inh: inactive; TEAD-YAP block: inactive

How did CC(C)c1ccc(NS(=O)(=O)c2cc3c4c(c2)CC(=O)N4CCC3)cc1 do in these assays?
FBW7 act: inactive; GPR151 ag: inactive; MITF inh: inactive; TEAD-YAP block: inactive

What do the screens show for `O=C1CN(S(=O)(=O)c2ccc(Br)cc2)c2ccccc2N1`?
FBW7 act: inactive; GPR151 ag: inactive; MITF inh: inactive; TEAD-YAP block: inactive

How did CC(NCc1c(C(=O)O)n(C)c2ccccc12)C12CC3CC(CC(C3)C1)C2 (stereo not given) do in these assays?
FBW7 act: inactive; GPR151 ag: inactive; MITF inh: inactive; TEAD-YAP block: inactive

What do the screens show for `Cc1cccc(NC(=O)c2c(NC(=O)c3cccs3)sc3c2CCCCC3)c1`?
FBW7 act: inactive; GPR151 ag: inactive; MITF inh: inactive; TEAD-YAP block: inactive

Results for Cc1cccc(-n2nc([N+](=O)[O-])c(=Nc3cccc(Cl)c3)n2O)c1 ?
FBW7 act: inactive; GPR151 ag: inactive; MITF inh: 55.9; TEAD-YAP block: inactive; MITF confirm: inactive; AlphaScreen intf2: inactive

How did Clc1ccccc1CN1CCN(Cc2ccccn2)CC1 do in these assays?
FBW7 act: inactive; GPR151 ag: inactive; MITF inh: 74; TEAD-YAP block: inactive; MITF confirm: inactive; AlphaScreen intf2: inactive

Results for COc1cccc(CN2CCN(Cc3cccc(Br)c3)CC2)c1OC ?
FBW7 act: inactive; GPR151 ag: inactive; MITF inh: 70; TEAD-YAP block: inactive; MITF confirm: inactive; AlphaScreen intf2: inactive

Results for CCC(C(=O)Nc1ccc(-n2c(C)nc3ccccc3c2=O)cc1)c1ccccc1 (stereo not given) ?
FBW7 act: inactive; GPR151 ag: inactive; MITF inh: inactive; TEAD-YAP block: inactive

What do the screens show for `O=C(NC(=S)NC(=O)c1ccccc1F)c1ccccc1F`?
FBW7 act: inactive; GPR151 ag: inactive; MITF inh: inactive; TEAD-YAP block: inactive

What do the screens show for `Cc1c(-c2ccccc2)n[nH]c1C(=O)N/N=C/c1ccco1`?
FBW7 act: inactive; GPR151 ag: inactive; MITF inh: inactive; TEAD-YAP block: inactive

What do the screens show for `O=C(CNC(=O)c1ccc(Cl)cc1)N/N=C/c1ccc(C(=O)O)cc1`?
FBW7 act: inactive; GPR151 ag: inactive; MITF inh: inactive; TEAD-YAP block: inactive

Results for O=C(CN1CCSCC1)N/N=C/c1cccnc1 ?
FBW7 act: inactive; GPR151 ag: inactive; MITF inh: 51; TEAD-YAP block: inactive; MITF confirm: inactive; AlphaScreen intf2: inactive

How did CC1(C)Cc2cccc(OCc3ccc(C(=O)NCc4ccccn4)cc3)c2O1 do in these assays?
FBW7 act: inactive; GPR151 ag: inactive; MITF inh: inactive; TEAD-YAP block: inactive

What do the screens show for `Nc1n[nH]c(C(=O)N/N=C/c2cccs2)n1`?
FBW7 act: inactive; GPR151 ag: inactive; MITF inh: 77; TEAD-YAP block: inactive; MITF confirm: 51; AlphaScreen intf2: 95
